Test results as given in the supplement of paper PMC10849652.
About 8,800 targets were measured; listed, in parts, are those with a hit and a random draw of the rest. About 0.5% of all pairs of compound and target were hits. A number with no mark means an inactive call.

Tests used:
Experiment in all cases: log2 fold change, soluble protein after heating vs DMSO (PISA); higher = thermal stabilisation; K562 lysate, 10 uM; active = over 0.2 and 3.5 SD of the protein, either way, in both replicates (recomputed)
[1] = compound: Cc1cn(-c2cc(NC(=O)c3ccc(C)c(Nc4nccc(-c5cccnc5)n4)c3)cc(C(F)(F)F)c2)cn1 [nilotinib]
Summary of the method: (§1)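 A 30 min treatment with 10 μM compound was applied to crude K562 extract at 1 mg/mL protein in PBS pH 7.4 with 1 mM MgCl2. Heating for 3 min spanned 48°C-58°C, after which aliquots were pooled, adjusted to 0.5% NP-40 at 4°C and spun at 21,000xg for 90 min. TMTpro 16plex LC-MS/MS of the supernatant, with channel sums equalised, gave values recorded as log-two fold change in thermal stability against solvent controls, from duplicates.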

[2] = compound: Cc1nc(Nc2n[nH]c3c2CN(C(=O)N[C@H](CN(C)C)c2ccccc2)C3(C)C)c2sccc2n1
Summary of the method: as §1

[3] = compound: Cc1nc(Nc2ncc(C(=O)Nc3c(C)cccc3Cl)s2)cc(N2CCN(CCO)CC2)n1 [dasatinib]
Summary of the method: as §1

[4] = compound: Cc1ncc(-c2ccnc(Nc3ccc(S(C)(=O)=O)cc3)n2)n1C(C)C
Summary of the method: as §1

[5] = compound: Cn1cc(-c2ccc3c(c2)CCN3C(=O)Cc2cccc(C(F)(F)F)c2)c2c(N)ncnc21
Summary of the method: as §1

[6] = compound: Cn1cc(CNCC2CCN(c3ncc(C(=O)NO)cn3)CC2)c2ccccc21 [quisinostat]
Summary of the method: as §1

[7] = compound: Cn1cncc1[C@@](N)(c1ccc(Cl)cc1)c1ccc2c(c1)c(-c1cccc(Cl)c1)cc(=O)n2C [tipifarnib]
Summary of the method: as §1

[8] = compound: NC(=O)Nc1cc(-c2cccc(F)c2)sc1C(=O)N[C@H]1CCCNC1
Summary of the method: as §1

[9] = compound: NC(=O)c1cnc(N[C@@H]2CCCC[C@@H]2N)nc1Nc1cccc(-n2nccn2)c1
Summary of the method: as §1

[10] = compound: NC1(c2ccc(-c3nc4ccn5c(=O)[nH]nc5c4cc3-c3ccccc3)cc2)CCC1
Summary of the method: as §1

[11] = compound: NCC(=O)Nc1ccc(-n2nc(C(F)(F)F)cc2-c2ccc3c(ccc4ccccc43)c2)cc1
Summary of the method: as §1

[12] = compound: O=C(CCCCCCC(=O)Nc1ccccc1)NO [vorinostat]
Summary of the method: as §1

[13] = compound: O=C(O)c1ccc2c(c1)nc(Nc1cccc(Cl)c1)c1ccncc12 [silmitasertib]
Summary of the method: as §1

[14] = compound: O=C1NC(=O)C(c2cnc3ccccn23)=C1c1cn2c3c(cc(F)cc13)CN(C(=O)N1CCCCC1)CC2
Summary of the method: as §1

[15] = compound: c1cn2cc(-c3ccc4cn[nH]c4c3)nc(Nc3ccc(N4CCOCC4)cc3)c2n1 [entospletinib]
Summary of the method: as §1

MPZL1 (UniProt O95297)
UniProt O95297, sequence (O95297 whole entry, looked up): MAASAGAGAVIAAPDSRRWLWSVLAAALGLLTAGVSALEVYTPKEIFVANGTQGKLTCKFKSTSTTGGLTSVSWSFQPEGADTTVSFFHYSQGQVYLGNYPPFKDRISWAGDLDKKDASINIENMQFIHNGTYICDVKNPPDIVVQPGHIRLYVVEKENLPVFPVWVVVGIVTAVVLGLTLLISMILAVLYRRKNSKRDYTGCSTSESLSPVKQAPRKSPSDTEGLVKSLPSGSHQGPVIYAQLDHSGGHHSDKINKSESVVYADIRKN
log2 fold change [1]: -0.03
log2 fold change [2]: 0.032
log2 fold change [3]: 0.033
log2 fold change [4]: -0.014
log2 fold change [5]: 0.018
log2 fold change [6]: 0.071
log2 fold change [7]: 0.035
log2 fold change [8]: -0.02
log2 fold change [9]: 0.026
log2 fold change [10]: 0.028
log2 fold change [11]: -0.059
log2 fold change [12]: 0.022
log2 fold change [13]: -0.004
log2 fold change [14]: 0.021
log2 fold change [15]: 0.017

MME (UniProt P08473)
log2 fold change [1]: -0.09
log2 fold change [2]: 0.082
log2 fold change [3]: -0.513 (active)
log2 fold change [4]: 0.021
log2 fold change [5]: 0.104
log2 fold change [6]: -0.02
log2 fold change [7]: -0.031
log2 fold change [8]: 0.085
log2 fold change [9]: 0.061
log2 fold change [10]: -0.014
log2 fold change [12]: 0.096
log2 fold change [13]: -0.033
log2 fold change [14]: -0.038

MRPL27 (UniProt Q9P0M9)
log2 fold change [1]: -0.112
log2 fold change [2]: 0.027
log2 fold change [3]: 0.089
log2 fold change [4]: -0.039
log2 fold change [5]: 0.091
log2 fold change [6]: -0.012
log2 fold change [7]: 0.015
log2 fold change [8]: -0.006
log2 fold change [9]: 0.072
log2 fold change [10]: -0.064
log2 fold change [12]: 0.087
log2 fold change [13]: 0.106
log2 fold change [14]: -0.008
log2 fold change [15]: -0.027

MAD2L1BP isoform 3 (UniProt Q15013)
log2 fold change [1]: -0.028
log2 fold change [2]: 0.108
log2 fold change [3]: 0.016
log2 fold change [4]: -0.007
log2 fold change [5]: -0.026
log2 fold change [6]: -0.066
log2 fold change [7]: 0.018
log2 fold change [8]: -0.019
log2 fold change [9]: 0.048
log2 fold change [10]: -0.056
log2 fold change [11]: -0.026
log2 fold change [12]: -0.299 (active)
log2 fold change [13]: -0.019
log2 fold change [14]: 0.008
log2 fold change [15]: 0

KIF21A isoform 5 (UniProt Q7Z4S6)
log2 fold change [1]: 0.011
log2 fold change [2]: 0.036
log2 fold change [3]: 0.001
log2 fold change [4]: 0
log2 fold change [5]: 0.001
log2 fold change [6]: -0.011
log2 fold change [7]: -0.048
log2 fold change [8]: 0.048
log2 fold change [9]: -0.009
log2 fold change [10]: -0.028
log2 fold change [11]: 0.005
log2 fold change [12]: -0.239 (active)
log2 fold change [13]: -0.004
log2 fold change [14]: 0.007
log2 fold change [15]: -0.058

MFF isoform 2 (UniProt Q9GZY8)
log2 fold change [1]: -0.025
log2 fold change [2]: -0.039
log2 fold change [3]: -0.005
log2 fold change [4]: 0.008
log2 fold change [5]: -0.012
log2 fold change [6]: 0.002
log2 fold change [7]: -0.004
log2 fold change [8]: 0.007
log2 fold change [9]: 0.016
log2 fold change [10]: -0.026
log2 fold change [11]: 0.003
log2 fold change [12]: 0.17
log2 fold change [13]: -0.048
log2 fold change [14]: 0.029
log2 fold change [15]: -0.055

MRPL10 isoform 2 (UniProt Q7Z7H8)
log2 fold change [1]: 0.009
log2 fold change [2]: 0.016
log2 fold change [3]: -0.019
log2 fold change [4]: 0.025
log2 fold change [5]: 0.054
log2 fold change [6]: -0.22
log2 fold change [7]: -0.017
log2 fold change [8]: 0.015
log2 fold change [9]: 0.024
log2 fold change [10]: -0.011
log2 fold change [11]: 0.005
log2 fold change [12]: 0.035
log2 fold change [13]: -0.027
log2 fold change [14]: -0.027
log2 fold change [15]: -0.027

LIMK2 isoform 3 (UniProt P53671)
UniProt P53671, sequence (P53671 whole entry, looked up): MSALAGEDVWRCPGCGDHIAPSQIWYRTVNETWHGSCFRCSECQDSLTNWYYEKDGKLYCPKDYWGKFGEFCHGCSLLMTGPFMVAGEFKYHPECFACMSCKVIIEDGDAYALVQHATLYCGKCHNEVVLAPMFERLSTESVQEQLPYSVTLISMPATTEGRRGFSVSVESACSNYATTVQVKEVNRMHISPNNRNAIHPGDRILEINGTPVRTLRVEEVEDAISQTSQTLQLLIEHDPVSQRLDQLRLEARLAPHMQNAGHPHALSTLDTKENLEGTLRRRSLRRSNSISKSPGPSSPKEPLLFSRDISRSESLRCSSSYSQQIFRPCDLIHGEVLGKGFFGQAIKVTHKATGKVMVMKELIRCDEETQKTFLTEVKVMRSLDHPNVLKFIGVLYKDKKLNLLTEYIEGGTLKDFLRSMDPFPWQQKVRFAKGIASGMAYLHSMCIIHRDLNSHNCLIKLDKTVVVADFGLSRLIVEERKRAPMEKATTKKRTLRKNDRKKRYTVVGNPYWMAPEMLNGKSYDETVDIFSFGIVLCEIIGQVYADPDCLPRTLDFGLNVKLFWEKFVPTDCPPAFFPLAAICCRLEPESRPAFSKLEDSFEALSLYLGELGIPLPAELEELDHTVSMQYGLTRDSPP
log2 fold change [1]: 0.074
log2 fold change [2]: 0.06
log2 fold change [3]: -0.126
log2 fold change [4]: 0.07
log2 fold change [5]: -0.099
log2 fold change [6]: -0.003
log2 fold change [7]: -0.05
log2 fold change [8]: -0.066
log2 fold change [9]: -0.064
log2 fold change [10]: 0.008
log2 fold change [11]: -0.011
log2 fold change [12]: -0.21
log2 fold change [13]: 0.114
log2 fold change [14]: 0.021
log2 fold change [15]: -0.055

MED17 (UniProt Q9NVC6)
log2 fold change [1]: -0.011
log2 fold change [2]: 0.036
log2 fold change [3]: -0.033
log2 fold change [4]: -0.116
log2 fold change [5]: -0.014
log2 fold change [6]: -0.033
log2 fold change [7]: -0.075
log2 fold change [8]: 0.019
log2 fold change [9]: 0.038
log2 fold change [10]: 0.005
log2 fold change [11]: -0.051
log2 fold change [12]: -0.392 (active)
log2 fold change [13]: -0.008
log2 fold change [14]: -0.006
log2 fold change [15]: 0.083

MORC2 (UniProt Q9Y6X9)
log2 fold change [1]: -0.012
log2 fold change [2]: -0.02
log2 fold change [3]: -0.046
log2 fold change [4]: 0.006
log2 fold change [5]: 0.051
log2 fold change [6]: -0.05
log2 fold change [7]: 0.024
log2 fold change [8]: 0.049
log2 fold change [9]: 0.028
log2 fold change [10]: -0.001
log2 fold change [11]: 0.014
log2 fold change [12]: -0.328 (active)
log2 fold change [13]: 0.103
log2 fold change [14]: -0.015
log2 fold change [15]: 0.013

LUZP1 (UniProt Q86V48)
UniProt Q86V48, sequence (Q86V48 whole entry, looked up): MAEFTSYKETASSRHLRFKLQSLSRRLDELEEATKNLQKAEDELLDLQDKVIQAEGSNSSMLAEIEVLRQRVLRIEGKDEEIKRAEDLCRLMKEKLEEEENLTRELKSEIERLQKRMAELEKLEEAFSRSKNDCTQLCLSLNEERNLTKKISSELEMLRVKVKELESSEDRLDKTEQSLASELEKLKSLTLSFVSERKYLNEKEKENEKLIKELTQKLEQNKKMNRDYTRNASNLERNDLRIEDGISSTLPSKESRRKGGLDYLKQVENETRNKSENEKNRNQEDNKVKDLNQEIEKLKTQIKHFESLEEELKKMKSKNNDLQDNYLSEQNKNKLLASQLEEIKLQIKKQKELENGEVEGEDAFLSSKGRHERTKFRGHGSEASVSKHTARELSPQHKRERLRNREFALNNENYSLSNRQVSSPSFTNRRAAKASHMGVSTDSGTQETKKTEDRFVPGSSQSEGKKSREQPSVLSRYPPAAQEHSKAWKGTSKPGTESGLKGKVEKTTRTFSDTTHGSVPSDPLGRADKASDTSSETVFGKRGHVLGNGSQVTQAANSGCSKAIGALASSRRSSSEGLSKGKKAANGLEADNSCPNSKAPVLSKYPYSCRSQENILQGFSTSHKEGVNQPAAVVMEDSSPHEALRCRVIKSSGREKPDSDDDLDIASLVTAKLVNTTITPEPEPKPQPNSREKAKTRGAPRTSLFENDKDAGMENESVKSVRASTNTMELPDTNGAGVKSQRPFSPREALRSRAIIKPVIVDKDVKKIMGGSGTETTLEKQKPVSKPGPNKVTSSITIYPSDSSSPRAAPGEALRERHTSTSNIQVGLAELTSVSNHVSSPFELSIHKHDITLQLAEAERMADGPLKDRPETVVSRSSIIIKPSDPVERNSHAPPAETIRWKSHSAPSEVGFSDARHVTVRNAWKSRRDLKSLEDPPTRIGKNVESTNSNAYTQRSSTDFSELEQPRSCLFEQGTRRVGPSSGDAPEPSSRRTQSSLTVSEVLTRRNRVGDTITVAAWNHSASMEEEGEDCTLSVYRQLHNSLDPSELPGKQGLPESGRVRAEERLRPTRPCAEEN
log2 fold change [1]: 0.013
log2 fold change [2]: -0.046
log2 fold change [3]: -0.004
log2 fold change [4]: -0.02
log2 fold change [5]: 0.062
log2 fold change [6]: -0.03
log2 fold change [7]: -0.005
log2 fold change [8]: 0.109
log2 fold change [9]: 0.01
log2 fold change [10]: 0.027
log2 fold change [11]: 0.094
log2 fold change [12]: -0.248 (active)
log2 fold change [13]: 0.129
log2 fold change [14]: 0.022
log2 fold change [15]: -0.03

LAMP1 (UniProt P11279)
UniProt P11279, sequence (P11279 whole entry, looked up): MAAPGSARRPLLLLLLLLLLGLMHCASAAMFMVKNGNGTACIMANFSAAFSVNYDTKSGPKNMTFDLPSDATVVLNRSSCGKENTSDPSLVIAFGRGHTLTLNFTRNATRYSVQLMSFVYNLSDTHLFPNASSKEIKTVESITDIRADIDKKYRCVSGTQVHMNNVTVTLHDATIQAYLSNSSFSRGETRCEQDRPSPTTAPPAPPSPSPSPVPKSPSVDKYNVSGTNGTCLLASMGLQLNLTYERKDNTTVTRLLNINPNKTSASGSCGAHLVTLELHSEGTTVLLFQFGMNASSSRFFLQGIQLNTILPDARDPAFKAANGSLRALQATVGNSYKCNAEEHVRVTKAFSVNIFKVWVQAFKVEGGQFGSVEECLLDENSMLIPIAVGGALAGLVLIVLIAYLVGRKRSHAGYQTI
log2 fold change [1]: 0.021
log2 fold change [2]: -0.033
log2 fold change [3]: -0.058
log2 fold change [4]: 0.002
log2 fold change [5]: -0.036
log2 fold change [6]: -0.113
log2 fold change [7]: -0.012
log2 fold change [8]: 0.016
log2 fold change [9]: -0.003
log2 fold change [10]: -0.017
log2 fold change [11]: 0.007
log2 fold change [12]: 0.095
log2 fold change [13]: -0.009
log2 fold change [14]: -0.05
log2 fold change [15]: -0.004

LAGE3 (UniProt Q14657)
UniProt Q14657, sequence (Q14657 whole entry, looked up): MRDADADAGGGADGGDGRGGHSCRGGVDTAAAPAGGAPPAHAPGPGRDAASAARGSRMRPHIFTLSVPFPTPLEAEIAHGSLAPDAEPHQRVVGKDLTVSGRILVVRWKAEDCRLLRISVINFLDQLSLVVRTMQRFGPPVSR
log2 fold change [1]: -0.065
log2 fold change [2]: 0.186
log2 fold change [3]: 0.006
log2 fold change [4]: -0.055
log2 fold change [5]: 0.021
log2 fold change [6]: -0.03
log2 fold change [7]: 0.1
log2 fold change [8]: 0.013
log2 fold change [9]: 0.017
log2 fold change [10]: 0.084
log2 fold change [11]: 0.045
log2 fold change [12]: -0.085
log2 fold change [13]: -0.016
log2 fold change [14]: -0.041
log2 fold change [15]: -0.043

MRPL46 (UniProt Q9H2W6)
log2 fold change [1]: -0.036
log2 fold change [2]: 0.039
log2 fold change [3]: 0.016
log2 fold change [4]: 0.064
log2 fold change [5]: 0.03
log2 fold change [6]: -0.034
log2 fold change [7]: 0.05
log2 fold change [8]: 0.03
log2 fold change [9]: -0.023
log2 fold change [10]: 0.035
log2 fold change [11]: 0.021
log2 fold change [12]: -0.21
log2 fold change [13]: 0.155
log2 fold change [14]: 0.036
log2 fold change [15]: -0.049

MGST1 (UniProt P10620)
UniProt P10620, sequence (P10620 whole entry, looked up): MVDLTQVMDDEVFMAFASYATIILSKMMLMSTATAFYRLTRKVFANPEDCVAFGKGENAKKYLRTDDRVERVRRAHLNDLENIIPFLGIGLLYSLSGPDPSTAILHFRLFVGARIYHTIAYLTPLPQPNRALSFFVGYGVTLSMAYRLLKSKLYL
log2 fold change [1]: 0.033
log2 fold change [2]: -0.002
log2 fold change [3]: -0.012
log2 fold change [4]: -0.017
log2 fold change [5]: 0.014
log2 fold change [6]: -0.029
log2 fold change [7]: 0.02
log2 fold change [8]: 0.085
log2 fold change [9]: -0.007
log2 fold change [10]: -0.012
log2 fold change [11]: -0.013
log2 fold change [12]: 0.037
log2 fold change [13]: -0.013
log2 fold change [14]: 0.031
log2 fold change [15]: -0.01

MAN2B2 (UniProt Q9Y2E5)
UniProt Q9Y2E5, sequence (Q9Y2E5 whole entry, looked up): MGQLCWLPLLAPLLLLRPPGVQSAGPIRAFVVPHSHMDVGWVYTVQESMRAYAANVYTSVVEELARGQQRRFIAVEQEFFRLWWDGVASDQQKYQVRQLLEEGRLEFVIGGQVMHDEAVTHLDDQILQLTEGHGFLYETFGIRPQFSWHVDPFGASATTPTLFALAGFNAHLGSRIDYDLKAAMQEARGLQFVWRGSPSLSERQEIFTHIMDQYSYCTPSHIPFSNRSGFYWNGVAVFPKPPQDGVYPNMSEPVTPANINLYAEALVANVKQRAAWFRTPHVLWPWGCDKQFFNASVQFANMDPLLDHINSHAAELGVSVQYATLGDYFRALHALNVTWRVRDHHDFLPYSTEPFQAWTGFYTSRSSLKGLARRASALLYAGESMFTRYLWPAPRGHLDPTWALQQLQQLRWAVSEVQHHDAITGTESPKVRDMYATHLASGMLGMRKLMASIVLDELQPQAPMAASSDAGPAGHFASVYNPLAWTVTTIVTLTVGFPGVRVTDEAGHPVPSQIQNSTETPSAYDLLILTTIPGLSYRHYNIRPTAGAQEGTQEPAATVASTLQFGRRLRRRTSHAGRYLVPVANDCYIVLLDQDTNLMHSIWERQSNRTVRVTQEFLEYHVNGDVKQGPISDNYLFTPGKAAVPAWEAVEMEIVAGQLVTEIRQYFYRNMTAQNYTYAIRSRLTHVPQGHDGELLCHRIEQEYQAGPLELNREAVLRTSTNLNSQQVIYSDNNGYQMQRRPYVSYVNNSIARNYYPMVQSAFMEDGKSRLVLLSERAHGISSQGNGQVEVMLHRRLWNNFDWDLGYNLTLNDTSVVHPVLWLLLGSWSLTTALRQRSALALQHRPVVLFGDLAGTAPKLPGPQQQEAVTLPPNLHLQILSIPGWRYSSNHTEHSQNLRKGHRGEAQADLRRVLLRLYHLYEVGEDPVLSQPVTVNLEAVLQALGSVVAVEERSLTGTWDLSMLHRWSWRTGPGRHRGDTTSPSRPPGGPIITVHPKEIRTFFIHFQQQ
log2 fold change [1]: -0.039
log2 fold change [2]: -0.173
log2 fold change [3]: 0.051
log2 fold change [4]: -0.004
log2 fold change [5]: 0.011
log2 fold change [6]: -0.033
log2 fold change [7]: -0.041
log2 fold change [8]: 0.04
log2 fold change [9]: 0.038
log2 fold change [10]: 0.033
log2 fold change [12]: 0.117
log2 fold change [13]: -0.014
log2 fold change [14]: -0.005
log2 fold change [15]: 0.019

LRCH3 (UniProt Q96II8)
UniProt Q96II8, sequence (Q96II8 whole entry, looked up): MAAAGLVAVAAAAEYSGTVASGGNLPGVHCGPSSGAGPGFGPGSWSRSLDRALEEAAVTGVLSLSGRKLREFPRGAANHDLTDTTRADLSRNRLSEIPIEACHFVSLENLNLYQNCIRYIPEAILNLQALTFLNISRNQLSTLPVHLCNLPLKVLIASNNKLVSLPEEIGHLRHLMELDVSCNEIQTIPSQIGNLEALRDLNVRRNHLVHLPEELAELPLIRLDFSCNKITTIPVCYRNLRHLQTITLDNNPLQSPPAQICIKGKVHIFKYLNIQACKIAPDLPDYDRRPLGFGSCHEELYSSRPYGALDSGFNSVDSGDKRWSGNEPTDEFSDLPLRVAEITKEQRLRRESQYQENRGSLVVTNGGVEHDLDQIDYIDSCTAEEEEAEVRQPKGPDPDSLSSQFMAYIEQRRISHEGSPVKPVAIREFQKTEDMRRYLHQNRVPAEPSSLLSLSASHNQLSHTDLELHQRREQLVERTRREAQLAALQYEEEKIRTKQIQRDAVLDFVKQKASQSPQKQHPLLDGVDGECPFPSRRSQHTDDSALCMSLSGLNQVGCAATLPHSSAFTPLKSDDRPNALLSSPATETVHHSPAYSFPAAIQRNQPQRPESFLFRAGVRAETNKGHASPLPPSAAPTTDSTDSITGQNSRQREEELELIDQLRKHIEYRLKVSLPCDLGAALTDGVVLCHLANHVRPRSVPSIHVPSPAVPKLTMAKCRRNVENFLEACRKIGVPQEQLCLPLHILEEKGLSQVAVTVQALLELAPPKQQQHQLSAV
log2 fold change [1]: -0.003
log2 fold change [2]: -0.029
log2 fold change [3]: -0.095
log2 fold change [4]: 0.064
log2 fold change [5]: 0.038
log2 fold change [6]: -0.16
log2 fold change [7]: -0.029
log2 fold change [8]: -0.005
log2 fold change [9]: 0.011
log2 fold change [10]: -0.025
log2 fold change [11]: 0.053
log2 fold change [12]: -0.535 (active)
log2 fold change [13]: 0.048
log2 fold change [14]: -0.03
log2 fold change [15]: -0.009

LSS (UniProt P48449)
log2 fold change [1]: 0.042
log2 fold change [2]: 0.001
log2 fold change [3]: 0.016
log2 fold change [4]: -0.025
log2 fold change [5]: 0.047
log2 fold change [6]: -0.022
log2 fold change [7]: -0.065
log2 fold change [8]: 0.003
log2 fold change [9]: 0.083
log2 fold change [10]: 0.092
log2 fold change [11]: -0.042
log2 fold change [12]: 0.049
log2 fold change [13]: -0.039
log2 fold change [14]: -0.014
log2 fold change [15]: -0.043

MAP2K4 isoform 2 (UniProt P45985)
UniProt P45985, sequence (P45985 whole entry, looked up): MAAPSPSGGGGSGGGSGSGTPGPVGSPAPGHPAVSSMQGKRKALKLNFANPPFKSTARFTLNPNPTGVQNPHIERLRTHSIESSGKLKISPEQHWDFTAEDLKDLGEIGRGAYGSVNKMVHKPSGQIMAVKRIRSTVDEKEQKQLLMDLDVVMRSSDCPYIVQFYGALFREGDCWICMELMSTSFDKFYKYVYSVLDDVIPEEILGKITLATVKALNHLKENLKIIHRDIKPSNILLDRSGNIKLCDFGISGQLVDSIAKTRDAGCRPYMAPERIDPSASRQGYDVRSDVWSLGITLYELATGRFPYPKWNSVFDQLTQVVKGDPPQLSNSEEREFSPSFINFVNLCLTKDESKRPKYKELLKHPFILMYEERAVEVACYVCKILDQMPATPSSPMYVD
log2 fold change [1]: -0.013
log2 fold change [2]: 0.052
log2 fold change [3]: -0.014
log2 fold change [4]: 0.248
log2 fold change [5]: 0.046
log2 fold change [6]: -0.112
log2 fold change [7]: -0.023
log2 fold change [8]: 0.019
log2 fold change [9]: 0.063
log2 fold change [10]: 0
log2 fold change [11]: -0.119
log2 fold change [12]: -0.216
log2 fold change [13]: 0.023
log2 fold change [14]: 0.013
log2 fold change [15]: 0.028
